# Screen size: about 66,000 compounds; about 960 (1.5%) showed an effect of 50% or more. This is one part of a sample in which strong results are shown more often than they occur.
# Test system: Trypanosoma brucei
# Test: Trypanosoma brucei 72 hour study
# Type: functional, organism-based
# Design: scale not given: in the data most compounds retested in dose-response had high values
structure (smiles),measurement,setting,value
Cn1ccc(C(=O)NC2CCC23CCN(CC2CCOCC2)CC3)c1.O=C(O)C(F)(F)F (configuration not stated),Percent Effect,"30 µM, 30.03 µM",-17.43%
COCCN1CCCn2c(nc(CNS(C)(=O)=O)cc2=O)C1.O=C(O)C(F)(F)F,Percent Effect,"30.3 µM, […]",5.593%
CC(=O)N1N=C(c2ccccc2)OC1C(=O)NCCc1ccc(Cl)cc1 (configuration not stated),Percent Effect,"30.3 µM, […]",-41.87%
same,Percent Effect,"10 mM, 10 mM as filed; unlikely as a test dose",-29.49%
CC(=O)N1N=C(c2ccccc2)OC1C(=O)NCCc1ccc(O)cc1 (configuration not stated),Percent Effect,"30.3 µM, […]",-23.74%
same,Percent Effect,"10 mM, 10 mM as filed; unlikely as a test dose",-98.13%
CC(=O)N1N=C(c2ccccc2)OC1C(=O)NCCc1ccc(C)cc1 (configuration not stated),Percent Effect,"30.3 µM, […]",99.94%
same,Percent Effect,"10 mM, 10 mM as filed; unlikely as a test dose",-45.21%
O=C(Cc1cccc(F)c1)N1CCn2cc(Cn3cccn3)nc2C1.O=C(O)C(F)(F)F,Percent Effect,"30.3 µM, […]",-215.4%
CC(C)c1n[nH]c(C2CN(C(=O)c3ccnc(C4CC4)n3)CCO2)n1 (configuration not stated),Percent Effect,10 µM,-44.45%
Cc1nc2c(cc1C(=O)O)CCN(Cc1ccsc1)CC2.O=C(O)C(F)(F)F.O=C(O)C(F)(F)F,Percent Effect,"30.3 µM, […]",-6.304%
Cc1ncc(CN2CCOC(c3ccc(-c4cc[nH]n4)cn3)C2)s1 (configuration not stated),Percent Effect,"30.3 µM, […]",-10.46%
Cc1ncc(CN2CCOC(c3ccc(-c4cnn(C)c4)cn3)C2)s1 (configuration not stated),Percent Effect,"30.3 µM, […]",-5.677%
Cc1ncc(CN2CCOC(c3ccc(-c4ccccc4F)cn3)C2)s1 (configuration not stated),Percent Effect,"30.3 µM, […]",93.67%
O=C(NC[C@]12COC[C@H]1CN(Cc1nccs1)C2)c1ccsc1.O=C(O)C(F)(F)F,Percent Effect,"30 µM, 30.03 µM",-41.51%
CN(C)CCN1CCN(Cc2cccc(C#N)c2)Cc2cccnc21.O=C(O)C(F)(F)F.O=C(O)C(F)(F)F.O=C(O)C(F)(F)F,Percent Effect,"30.3 µM, […]",-65.33%
CN1C(=O)[C@H]2CC[C@@H]1CN(S(=O)(=O)c1ccc(Cl)cc1Cl)C2,Percent Effect,"30 µM, 30.03 µM",13.71%
Cn1cc(C2CCCN2Cc2csc(C(C)(C)C)n2)cn1 (configuration not stated),Percent Effect,"30 µM, 30.03 µM",87.76%
CC(C)c1nc(CN2CCCC2c2cnn(C)c2)cs1 (configuration not stated),Percent Effect,10 µM,-7.544%
Cn1cc(C2CCCN2Cc2csc(-c3ccccc3)n2)cn1 (configuration not stated),Percent Effect,10 µM,-15.89%
COCCn1c(=O)n(C)c(=O)c2ccc(C3CCN(C(C)=O)CC3)nc21,Percent Effect,"30.3 µM, […]",24.28%
Cl.OC[C@H]1CC[C@]2(CC1)CN(Cc1ccsc1)Cc1ccccc1O2,Percent Effect,"30.3 µM, […]",39.16%
CC(C)c1nccc(CN2CCCC(O)(CN3CCCC3)C2)n1 (configuration not stated),Percent Effect,"30 µM, 30.03 µM",17.13%
CC(C)c1nccc(CN2CCC(O)(CN3CCCCC3)C2)n1 (configuration not stated),Percent Effect,"30 µM, 30.03 µM",67.93%
CC(C)c1nccc(CN2CCCC(O)(CN(C)C)C2)n1 (configuration not stated),Percent Effect,"30 µM, 30.03 µM",-2.317%
CCCSc1ncc(CN(C)CCN2CCCCC2)cn1.O=C(O)CC(O)(CC(=O)O)C(=O)O,Percent Effect,"30.3 µM, […]",2.471%
Cc1cccc(Nc2cc(C3CCCN(CC(N)=O)C3)ccn2)n1.O=CO.O=CO (configuration not stated),Percent Effect,"30.3 µM, […]",-0.9423%
